Measured values reported in PubChem BioAssay (Tox21).
Where “and” joins values, the source holds several entries; their conditions need not be identical. Equal values may be shown once. Results filed as inconclusive are left out. A call without a number means that no potency is given here. Where a structure was tested more than once in an assay, its records may differ in their call. Calls of active or inactive are those of the source. No rule for the calls is given here.

Assay: qHTS assay to identify small molecule antagonists of the estrogen related receptor signaling pathway with the pleiotropic PPARgamma coactivator (PGC) from Tox21 10K library (AID 1224841); also: actives are mostly falling curves and most rising ones were filed inactive; nearly all actives have a fitted effect of over 50% in size
Details: PGC/ERR reporter cell line, ONE-Glo luciferase, 18 h; series mostly up to 92.4 µM
From the text: U.S. Tox21 Program National Center for Advancing Translational Sciences [NCATS] NIH Chemical Genomics Center [NCGC] U.S. Environmental Protection Agency [EPA] National Institutes of Environmental Health Sciences [NIEHS] National Toxicology Program [NTP] U.S. Food and Drug Administration [FDA] Tox21 Assay Overview: Estrogen related receptors (ERRs), the first orphan nuclear receptors discovered, play an important role in the control of cellular energy metabolism. ERRs are required for high-energy production in response to the environmental challenges. The pleiotropic PPARgamma coactivator (PGC) is a major partner of ERR and a key regulator in energy homeostasis. Together they have been implicated in the etiology of metabolic disorders such as Type 2 diabetes and metabolic syndrome. ERR-alpha was also identified as an adverse marker for breast cancer progression; ERR-alpha-positive tumors have a poor prognosis. To screen and to identify environmental compounds that perturb the ERR and PGC/ERR signaling pathways could provide valuable information for potential therapeutic or preventive measures in the treatment of metabolic disease. For identifying PGC/ERR antagonists, PGC/ERR cell line (provided by NTP) has been used to screen Tox21 10K library.
Tox21 Assay Protocol Summary: The PGC/ERR cells were dispensed at 2,000 cells/5 ul/well in 1536-well white plates using a Multidrop dispenser. After the assay plates were incubated at a 37 C/5% CO2 incubator for 6 hours, 23 nL of compounds dissolved in DMSO, positive and negative controls or DMSO only was transferred to the assay plate by a pin tool. The plates were incubated at 37 C for 18 hours. 4 ul/well of One-Glo reagent was added into the assay plates using a Flying Reagent Dispenser. After 30-minute incubation at room temperature, the luminescence intensity in the plates was measured using a ViewLux plate reader.
Potency is read from the fitted curve at half-maximal effect.

Row | SMILES | Potency
1 | CC(C)C(=O)Nc1ccc([N+](=O)[O-])c(C(F)(F)F)c1 | 28.1 µM (active) and 30.6 µM (active) and 21.1 µM (active)
2 | CCCCNC(=O)NS(=O)(=O)c1ccc(C)cc1 | inactive
3 | O=C(Nc1ncc([N+](=O)[O-])s1)c1cccs1 | inactive
4 | CN(C)C(=S)SC(=S)N(C)C | 1.25 µM (active) and 1.22 µM (active) and 2.37 µM (active)
5 | CS(=O)(=O)OCCCCOS(C)(=O)=O | 30.7 µM (active) and inactive
6 | O=S1(=O)OC(c2ccc(O)cc2)(c2ccc(O)cc2)c2ccccc21 | 54.5 µM (active) and 61.1 µM (active) and inactive
7 | O=c1[nH]cnc2c1ncn2[C@H]1CC[C@@H](CO)O1 | inactive
8 | NS(=O)(=O)c1cc2c(cc1Cl)NCNS2(=O)=O | inactive
9 | O=CC(=O)c1ccccc1 | inactive
10 | Cc1ncc([N+](=O)[O-])n1CCO | inactive
11 | CC1(C)O[C@@H]2C[C@H]3[C@@H]4CCC5=CC(=O)C=C[C@]5(C)[C@@]4(F)[C@@H](O)C[C@]3(C)[C@]2(C(=O)CO)O1 | inactive
12 | CN(C)CCOC(C)(c1ccccc1)c1ccccn1 (centres undefined) | inactive
13 | C1=CC2C3C=CC(C3)C2C1 (centres undefined) | 60 µM (active)
14 | CC(C)NCC(O)c1ccc(O)c(O)c1 (centres undefined) | inactive
15 | CCCCC1(COC(=O)CCC(=O)O)C(=O)N(c2ccccc2)N(c2ccccc2)C1=O | inactive
16 | COc1ccc(C(Cl)=C(c2ccc(OC)cc2)c2ccc(OC)cc2)cc1 | 27.2 µM (active) and 30.6 µM (active) and 23.7 µM (active)
17 | Cc1ncc([N+](=O)[O-])n1C | inactive
18 | CCOc1ccc(NC(C)=O)cc1 | inactive
19 | CCCCCCc1ccc(O)cc1O | inactive
20 | Cc1cccc(C)c1 | inactive
21 | CCN(CC)C(=O)c1cccc(C)c1 | inactive
22 | CN(C)C(=O)Nc1ccc(Cl)c(Cl)c1 | inactive
23 | Nc1c2c(nc3ccccc13)CCCC2 | inactive
24 | CN[C@H]1CC[C@@H](c2ccc(Cl)c(Cl)c2)c2ccccc21 | inactive
25 | CN1CCc2cccc3c2[C@H]1Cc1ccc(O)c(O)c1-3 | 30.9 µM (active) and 20.4 µM (active) and 29.8 µM (active)
26 | COc1ccc2c(c1)c(CC(=O)O)c(C)n2C(=O)c1ccc(Cl)cc1 | 30.8 µM (active) and inactive
27 | Nc1ccc(O)c([N+](=O)[O-])c1 | inactive
28 | CCCCCCCCCCCCCCCC[N+](C)(C)Cc1ccccc1 | 31.6 µM (active) and 24.8 µM (active) and 10.6 µM (active)
29 | Nc1c(N=Nc2ccc(-c3ccc(N=Nc4cc(S(=O)(=O)O)c5ccccc5c4N)cc3)cc2)cc(S(=O)(=O)O)c2ccccc12 | 21.7 µM (active)
